Measurements as given in PubChem BioAssay AID1906 (The Scripps Research Institute Molecular Screening Center, 2009).
Out of some 300,000 compounds screened, about 1,500 (0.5%) were called active. The full list was thinned out, with actives kept by preference. Unmarked numbers belong to inactive results.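 How the source made its calls: active means inhibition above the mean of all tested compounds plus 3 SD, set per screening campaign (cut at about 17% in these data); inactive means the rest.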

Each molecule was assayed on cathepsin L1 (Fasciola hepatica) (assay: CTSL1 protease inhibition, fluke enzyme – biochemical, QFRET, fluorogenic peptide substrate, counter-screen for PFM18AAP inhibitor project, primary screen (AID 1906;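 further: 0% = plate median of test compound wells and 100% = 1 µM Z-Phe-Ala-diazomethylketone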)). Settings: recombinant F. hepatica cathepsin L1, Z-Leu-Arg-MCA fluorescence; at 5.96 µM; active compounds read high.
For `C#CCOCCOCCOCCNc1nc(N2CCN(C(=O)[C@H](CCCCN)n3cc([C@@H](N)C(C)CC)nn3)CC2)nc(N2CCN(C(=O)[C@H](Cc3ccc(O)cc3)n3cc([C@@H](N)C(C)CC)nn3)CC2)n1` (some centres not stated), the inhibition was 5.02%. Molecule `CC1(C)NC(=O)N(CCCCSc2ccc(Cl)cc2)C1=O` has an inhibition of 3.34%. With `CC(OC(=O)CCC(=O)c1ccccc1)C(=O)Nc1ccc(F)cc1` (configuration not stated) the inhibition was -70.5%. In the case of `COc1ccccc1Oc1ccc(N/C=C2/CCCC2=O)cc1`, the inhibition is reported as 6.01%. For `O=C(CCl)Nc1cccc(CP(=O)(c2ccccc2)c2ccccc2)c1`, the inhibition was 72% (active). For `COc1ccc(CNC(=O)C2(CC3CC(c4ccccc4)=NO3)CCN(C(=O)c3cccc(O)c3)CC2)cc1` (configuration not stated), the inhibition was -1.66%. For `COc1ccc(C2=NS(=O)(=O)N(C)C(C(=O)NC(C)c3ccccc3)=C2)cc1` (configuration not stated), the inhibition was 11.2%. For `C=CCNC(=O)CSc1nc2scc(-c3ccco3)c2c(=O)n1CC=C`, the inhibition was 35.5% (active). In the case of `CC(C)Nc1nc(N(c2ccccc2)c2ccccc2)nc(-n2ccnc2)n1`, the inhibition is reported as -0.83%. Work on `CC1CCC(C(C)C)C(=O)/C1=C\c1ccc(NC(=O)CCC(=O)O)cc1` (configuration not stated) yielded an inhibition of 2%. In the case of `CCCOC(=O)Cc1c(O)c2ccccc2[nH]c1=O`, the inhibition is reported as 46.3% (active). For `CC1CC(C)CN(CCC(=O)Nc2ccc3c(c2)CCC3)C1` (configuration not stated), the inhibition was 40.7% (active). With `Cc1cc(C)c(C#N)c(SCC(=O)Nc2ccccc2)n1` the inhibition was 39.5% (active). With `COC(=O)c1ccc(NC(=O)C23CC4CC(C2)CC(n2cnc(Cl)n2)(C4)C3)cc1` the inhibition was 0.89%. `CNc1nc(SC)nc(N(C#N)CC(=O)OC)n1` was tested, and the inhibition was 42.3% (active). `NC(=O)COc1ccccc1C(=O)NC12CC3CC(CC(C3)C1)C2` gave an inhibition of -1.07%. For `CCOc1cc(/C=C/c2nc3ccccc3c(=O)[nH]2)cc(Br)c1OC`, the inhibition was 4.32%. `Cc1ccc2oc(=O)c3cnn(CC(=O)N(Cc4ccco4)C4CCCCC4)c3c2c1` was tested, and the inhibition was 42.9% (active). `COc1ccc(CNC(=O)COC(=O)/C=C/c2ccc(S(=O)(=O)N3CCOCC3)cc2)cc1` was tested, and the inhibition was 0.44%. Molecule `Cc1ccc(SCC(=O)Nc2nncs2)cc1` has an inhibition of -3.07%. For `O=C(O)CSCC(=O)Nc1ccc(C(F)(F)F)cc1`, the inhibition was -1.45%. For `COc1ccc(N2CCN(C(C)=C3C(=O)c4ccccc4C3=O)CC2)cc1`, the inhibition was 0.37%. Work on `Cc1cc([N+](=O)[O-])c(NC2CCCCC2)c([N+](=O)[O-])c1` yielded an inhibition of 5.19%. For `Cc1ccc(NC(=S)N(CCCN2CCC(C)CC2)Cc2ccco2)cc1`, the inhibition was -0.39%. `O=C(NCc1ccccc1Cl)C1CCCN1S(=O)(=O)c1ccc(F)cc1` (configuration not stated) gave an inhibition of -1.27%. With `O=C(Cn1nc([N+](=O)[O-])nc1Br)NC1CCCCC1` the inhibition was 56.3% (active). Molecule `COC(=O)Nc1ccc(S(=O)(=O)Nc2cc(OC)nc(OC)n2)cc1` has an inhibition of 2.38%. `CCOc1ccc(CN2CCN(Cc3ccc(C)o3)CC2CCO)cc1` (configuration not stated) gave an inhibition of -3.26%. Work on `Cn1cccc1/C=C1\SC(=S)N(NC(=O)c2ccc(Cl)cc2)C1=O` yielded an inhibition of 1.38%. For `CC1CCN(S(=O)(=O)c2ccc3ncn(CC(=O)N(C)C4CCCCC4)c(=O)c3c2)CC1`, the inhibition was 1.81%. `CCSc1nsc(NC(=O)Nc2ccccc2OC)n1` gave an inhibition of -2.36%. For `COc1ccccc1CNC(=O)[C@@H]1CCCN1C(=O)[C@@H]1Cc2ccccc2CN1C(=O)OC(C)(C)C`, the inhibition was 7.62%. For `O=C(Cc1c(Cl)cccc1Cl)NC1CC1`, the inhibition was 4.27%. For `COc1ccc(Cl)cc1NC(=O)CCN1CCOCC1`, the inhibition was -1.4%. With `COc1ccc(C(C)NC(=O)C23CC4CC(CC(C4)C2)C3)cc1` (configuration not stated) the inhibition was -3.76%. For `C=CCn1c(SCc2csc(C)n2)nc2scc(-c3ccc(C)o3)c2c1=O`, the inhibition was 1.45%. With `Cc1ccc(-c2nnc(C)c(N3CC(C)OC(C)C3)n2)cc1` (configuration not stated) the inhibition was 1.07%. Work on `Cc1ccc2cc(C)c(N3CCC(C)CC3)nc2c1` yielded an inhibition of -2.83%. Work on `C/C(=N\NC(N)=S)c1ccncc1` yielded an inhibition of 3.21%. `O=C(O)c1ccc2c(c1)C(=O)N(NC(=O)c1ccc(O)cc1)C2=O` showed an inhibition of -4.02%. In the case of `O=C1C(Cl)=C(N2CCOCC2)C(=O)N1c1ccccc1`, the inhibition is reported as 42.9% (active). `OCCNc1nc(Nc2ccc(Cl)c(Cl)c2)nc2ccccc12` gave an inhibition of 2.53%. `CCOc1cc(N2CCOCC2)c(OCC)cc1NC(=O)COc1cccc(Cl)c1` was tested, and the inhibition was 30.1% (active). With `O=C(CSc1nc2ccccc2[nH]1)N/N=C/C=C\c1ccccc1[N+](=O)[O-]` the inhibition was 4.39%. `C=CCSc1nnc2c(n1)-c1cccc3cccc-2c13` was tested, and the inhibition was 4.82%. With `Cc1ccc(-n2c(C)cc(/C=N\NC(=O)CC(=O)NC(C)C)c2C)cc1` the inhibition was -0.88%. With `COc1ccc(CCNS(=O)(=O)c2cn(C)nc2C)cc1` the inhibition was -5.7%. In the case of `C/C(=N\NC(=O)c1ccc2ccccc2c1)c1cccnc1`, the inhibition is reported as 0.17%. For `CC(=O)Nc1ccc(S(=O)(=O)N(C)CC(=O)NCCC2=CCCCC2)cc1`, the inhibition was -4.22%. For `CC1=NNC(=O)C1CC(=O)N/N=C/c1ccncc1` (configuration not stated), the inhibition was 2.89%. `O=C(Nc1ccc(-c2nnc(-c3ccccc3)o2)cc1)C1CCCO1` (configuration not stated) gave an inhibition of 0.12%. Molecule `CC(=O)c1cc(C#N)c(SCC(=O)C(C)(C)C)nc1C` has an inhibition of 5.58%. `CCCCn1c(N)c(N(CC(C)C)C(=O)CSc2ccc([N+](=O)[O-])cc2)c(=O)[nH]c1=O` gave an inhibition of 0.91%. Molecule `CCc1ccccc1NC(=O)CSc1nnc(CCNC(=O)OC(C)(C)C)o1` has an inhibition of -11.2%. In the case of `CCOC(=O)C1=C(O)/C(=C/c2cc(C)n(-c3ccccc3)c2C)N=C1C`, the inhibition is reported as -0.93%. `COc1ccc(C(CCN(Cc2ccc(OC)c(OC)c2)C(=O)CCl)c2ccccc2)cc1` (configuration not stated) was tested, and the inhibition was 59.9% (active). Molecule `COc1ccccc1CCNC(=O)CN1C(=O)NC2(CCCC2)C1=O` has an inhibition of -1.76%. In the case of `Nc1c(N(CCO)C(=O)C2CCCCC2)c(=O)[nH]c(=O)n1Cc1ccccc1`, the inhibition is reported as 23.6% (active). With `Oc1oc(-c2ccccc2Br)nc1/C=N/c1ccccn1` the inhibition was 53.9% (active). `Cc1ccc(NC(=O)Nc2cccnc2)cc1` gave an inhibition of -1.42%. In the case of `O=C(CSCc1cccs1)N1CCCC1`, the inhibition is reported as -3.58%. Molecule `CN(CC(=O)Nc1cccc(F)c1)C(=O)C1CSC2(C)CCC(=O)N12` (configuration not stated) has an inhibition of -4.97%.
